Cruzain noTriton: inhibitors of Trypanosoma cruzi cruzain without detergent; P25779; purified cruzain, Z-FR-AMC fluorescence, no detergent; Potency, µM, actives largely listed as inhibitors; 2.3% of 200,000 active; AID 1476; further: nearly all actives have a fitted effect of over 40% in size
Target sequence (P25779 123-467 limits assumed): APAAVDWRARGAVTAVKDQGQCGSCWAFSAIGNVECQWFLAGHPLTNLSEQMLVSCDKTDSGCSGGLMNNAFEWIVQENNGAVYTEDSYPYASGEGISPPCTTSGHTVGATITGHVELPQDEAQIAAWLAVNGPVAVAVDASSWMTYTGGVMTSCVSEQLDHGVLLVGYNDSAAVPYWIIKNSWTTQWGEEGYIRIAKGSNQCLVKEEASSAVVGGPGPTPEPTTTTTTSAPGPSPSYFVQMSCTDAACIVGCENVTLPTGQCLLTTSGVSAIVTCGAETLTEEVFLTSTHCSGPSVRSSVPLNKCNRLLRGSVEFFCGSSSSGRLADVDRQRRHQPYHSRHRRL
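Detergent-free condition (0.00005% Triton X-100) in acetate buffer pH 5.5 with DTT. 1.5 nM enzyme and compound were pre-mixed 15 min, then 2 uM Z-FR-AMC substrate added; reaction progress from fluorescence change between first and third reads (60 s).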
Cruzain inh Det: inhibitors of Trypanosoma cruzi cruzain with detergent. purified cruzain, Z-FR-AMC fluorescence, 0.01% Triton. P25779. 0.43% of 200,000 active. Potency, µM, most hits filed as inhibitors; further: nearly all actives have a fitted effect of over 40% in size
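Purified cruzain (1.5 nM final) was preincubated with compounds for 15 min at room temperature in 100 mM sodium acetate pH 5.5, 5 mM DTT, 0.01% Triton X-100. Reaction started with 2 uM Z-FR-AMC; AMC fluorescence change over 60 s gave activity.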
Numbers stand for hits; n = inactive; u = inconclusive; ! = not confirmed by another sample. Shown are actives, neighbours in structure and some others; about 2.6% of the full set was active somewhere. The call rests on the fitted dose curve; in most records, active means well fitted curve in the direction sought with a large enough effect; inconclusive means small, poorly fitted or top-dose-only effect, or another doubt; inactive means no such curve, though single readings can be large; an effect the other way counts as inactive or inconclusive.

SMILES | Cruzain noTriton | Cruzain inh Det
Cc1ccc(N2C(=O)CS(=O)(=O)C23C(=O)N(Cc2ccccc2C)c2ccccc23)cc1Cl (stereo not given) | 2µM | n
Cc1ccc2c(c1[N+](=O)[O-])C(=O)c1ccccc1C2=O | n | n
CNc1oc(-c2ccccc2Cl)nc1P(=O)(c1ccccc1)c1ccccc1 | u | n
CCc1ccc(NC(=O)N(Cc2ccco2)C(C)c2cccs2)cc1 (stereo not given) | n | n
CC(C)c1ccc(C2N=C(N)Nc3nc4ccccc4n32)cc1 (stereo not given) | n | n
CSc1cccc(-c2nnc(NC(=O)c3ccc4c(c3)OCCO4)o2)c1 | n | n
O=C(CNC(=O)c1ccco1)OCN1C(=O)c2ccccc2C1=O | u | 20µM
O=C(NCc1ccccc1F)C1CCN(Cc2cc3ccccc3n2Cc2cccc(Cl)c2)CC1 | u | n
Cc1ccc(-n2nc3c(=O)n(CC(=O)Nc4ccccc4F)nc(C)c3c2C)c(C)c1 | n | n
COC(=O)c1c(C)ccc2c(O)c3c(cc12)C(=O)c1c2c(cc(O)c1C3=O)[C@@]1(C)O[C@@](C)(O2)[C@@H](O)[C@H](N(C)C)[C@H]1O | n | n
CN1/C(=C\C(=S)NC(=O)c2ccccc2Cl)C(C)(C)c2ccccc21 | 31.6µM | 25.1µM
O=C(NC(=S)Nc1nc2c(s1)CCCC2)c1ccc(C(=O)c2ccccc2)cc1 | 25µM | n
N#Cc1c(Nc2ccccc2)sc(C(=O)c2ccccc2)c1N | n | n
CN(C)C(=O)c1nc2ccccc2s1 | n | n
CCCN(C(=O)c1sc2nc3n(c(=O)c2c1C)CCCC3)c1ccccc1C | n | n
CC(=O)N(OCc1ccccc1)[C@@H]1c2cc(C#N)ccc2OC(C)(C)[C@H]1O | u | n
COc1ccc2c(c1[N+](=O)[O-])CCC/C2=N/OC(=O)c1cccc2ccccc12 | 20µM | n
NC(=O)CN1CCN(c2nc(-c3ccc(F)cc3)cs2)CC1 | n | n
COc1cccc(CNC(=O)CSc2nc3ccccc3nc2Cc2ccc(C)cc2)c1OC | n | n
COc1ccccc1-c1cncnc1NCCN1CCOCC1 | n | n
COc1ccc(Nc2nc(Nc3ccc(OC)cc3OC)nc(N3CCOCC3)n2)c(OC)c1 | n | n
CCOC(=O)c1oc2ccc(S(=O)(=O)n3nc(-c4ccc(Cl)cc4)cc3N)cc2c1C | 13µM | n
CCc1ccccc1Nc1nn2c(=O)c3ccc(C(=O)Nc4ccc(OC)cc4)cc3nc2s1 | n | n
Cc1ccc2c(c1)N(C(=O)c1ccco1)C(C)(C)c1ssc(=S)c1-2 | 32µM | n
Cc1ccc(OCCSc2nc3ccc(NC(=O)c4ccc5c(c4)OCO5)cc3s2)cc1 | n | n
SMILES | Cruzain noTriton | Cruzain inh Det
CCc1nnc(NC(=O)c2oc3cc(C)c(C)cc3c2C)s1 | 13µM | n
Cc1ccc(C(=O)Nc2nnc(S(=O)(=O)N(C)Cc3ccc(F)cc3)s2)cc1 | u | n
CC1(C)C(O)C=C[C@@]2(C)C1CC(=O)O[C@@]1(C)C3=CC(=O)OC(c4ccoc4)[C@]3(C)CCC21 (stereo not given in full) | n | n
CCOC(=O)C1CCN(c2ncnc3c2oc2ccccc23)CC1 | n | n
O=C(Nc1cccc2cccnc12)[C@@H]1[C@@H](C(=O)O)[C@H]2CC[C@@H]1O2 | n | n
Cc1oc2ccc(O)c(CN3CCCCCC3)c2c1C(=O)Nc1cccc(C(F)(F)F)c1 | u | n
CCc1ccc(Oc2coc3cc(OCC(=O)Nc4cc(C)ccc4C)ccc3c2=O)cc1 | 25µM | n
CC1=CC2=NC(=O)/C(=C\c3cccn3CCOc3ccc(C)c(C)c3)C(=N)N2O1 | n | n
O=C(COC(=O)CSc1cc(Cl)ccc1Cl)Nc1ncc(C(F)(F)F)cc1Cl | n | n
CCNC(=O)COc1ccc(Br)cc1Cl | n | n
COc1ccc(N/C=C\C(=O)c2ccc3c(c2)OCO3)cc1OC | n | n
O=C1/C(=C/c2c[nH]c3ccccc23)CCC/C1=C\c1c[nH]c2ccccc12 | 25µM | n
CCn1c(C(=O)N2CCCC(C(=O)N3CCN(c4ccccc4)CC3)C2)cc2sccc21 (stereo not given) | u | n
Oc1ccc(Cc2cc(Cl)cc(Cl)c2O)cc1Cl | n | n
Cc1nc2nc(-c3ccccc3)cc(=O)n2[nH]1 | n | n
CCCc1ccc(Oc2coc3cc(OCC(=O)Nc4ccccc4C)ccc3c2=O)cc1 | n | n
COc1ccc(C(=O)NC2c3ccccc3-c3ccccc32)cc1 | 20µM | n
COc1ccccc1C(=O)NNC(=S)NC(=O)c1sc2ccccc2c1Cl | 10µM | n
O=C(Nc1ccc(N2CCCC2)cc1)c1ccc([N+](=O)[O-])cc1Cl | 10µM | n
CCc1cc2c(=O)nc3n(c2s1)Cc1ccccc1/C3=C(/O)c1ccccc1Cl | 25µM | n
CCN(CC)CCCn1c(-c2ccccc2)nc2c(NCCOC)nc(C)nc21 | n | n
O=C(O)CCc1ccc(-c2ccc(Cl)cc2)n1-c1cccc(C(F)(F)F)c1 | n | u
COc1ccccc1C(=O)ON=C1c2ccccc2-c2ccccc21 | u | n
O=C(Nc1ccccc1Br)C(Cc1ccccc1)NS(=O)(=O)c1cccc2nsnc12 (stereo not given) | u | n
Cc1c(NC(=O)c2ccccc2)cccc1[N+](=O)[O-] | n | n
SMILES | Cruzain noTriton | Cruzain inh Det
COc1ccc(N2CCN(c3ncnc4onc(C)c34)CC2)cc1 | n | n
O=C(Nc1ccc(N2CCCCC2)cc1)c1ccccc1 | n | n
COc1cc(/C=N/NC(=S)Nc2cccc(C(=O)O)c2)cc(OC)c1OC | n | n
COc1ccccc1Nc1nn2c(=O)c3ccc(C(=O)NCc4ccc(F)cc4)cc3nc2s1 | n | n
COc1ccccc1CNC(=O)c1cc2c(s1)-c1ccc(Cl)cc1SC2 | n | n
Cc1c(Cc2ccccc2)c(=O)oc2c(CN(C)C)c(O)c(Cl)cc12 | u | 20µM
Cc1[nH]c2c(C)cccc2c1CCNC(=O)c1ccc2c(c1[N+](=O)[O-])C(=O)c1ccccc1C2=O | 7.9µM | n
CCOc1ccc(C(=O)CSc2nnc(N)s2)cc1 | 25µM | n
C/C(=C\c1ccc(C(=O)O)cc1)c1ccc2c(c1)C(C)(C)CCC2(C)C | 6.3µM! | n
O=C(O)C(Cc1ccccc1)N1C(=O)/C(=C/c2cccc3ccccc23)SC1=S (stereo not given) | u | 32µM
COc1ccccc1N1CCN(c2cc(=O)n(-c3ccc(Br)cc3)c(=O)[nH]2)CC1 | u | n
COc1ccc(-n2nnnc2SCC(=O)c2ccc3c(c2)OCCO3)c(OC)c1 | u | n
COc1ccc(S(=O)(=O)Nc2cccc(S(=O)(=O)N3CCCCCC3)c2)cc1 | n | n
Cc1cc(C)cc(-n2c(C)cc(/C=C3\C(=N)N4N=C(CC(C)C)SC4=NC3=O)c2C)c1 | 25µM | n
CCc1ccc(NC(=O)Cn2c(-c3cncs3)nc3ccccc32)cc1 | n | n
COc1ccc(C(=O)NCC(=O)OCC(=O)Nc2cc(OC)ccc2OC)cc1 | n | u
CCN(CC)S(=O)(=O)c1cc(-c2nnc(Nc3ccc(OC)c(C(N)=O)c3)c3ccccc23)ccc1C | u | n
COc1ccc(N2CCN(c3oc(Cc4cccc5ccccc45)nc3C#N)CC2)cc1 | 16µM | n
CC(=O)Nc1ccc(S(=O)(=O)Nc2nc3ccccc3nc2N2CCCC2)cc1 | n | n
CCc1ccc(NC(=O)c2ccc(F)c(S(=O)(=O)N3CCc4ccccc4C3)c2)cc1 | u | n
O=C1OCC2=C1C(c1ccc(F)cc1)Sc1ccccc1N2 (stereo not given) | n | n

Screening data (PubChem BioAssay)
